{"source": "the supplement of paper PMC9950053", "note": "Where a name gives a salt, the structure may show the parent alone."}
{"system": "Danio rerio larvae (5 dpf)", "experiment": "1-h baseline activity (% time moving, periods 1-6) minus DMSO control (percentage points); higher = more locomotor activity than DMSO larvae", "conditions": "10 µM; exposure time: 3 h pre-incubation + 3 h imaging", "procedure": "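Wild-type 5 dpf zebrafish larvae (n=48 per drug, 96-well plates, 28.5 °C) were exposed to Tocris FDA-approved library compounds at 10 µM (0.1% DMSO) for 3 h before and 3 h during imaging. Images were taken every 6 s during visual and acoustic stimuli, and larvae were tracked with Z-LaP Tracker. Each measure is the treated-group mean minus the DMSO control mean (n=844), in percentage points. This mapping covers compounds with 5-character plate codes.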"}
{"compound": "C[C@H]1O[C@H](O[C@H]2[C@H](O)[C@@H](O)[C@@H](O[C@H]3[C@H](O)[C@@H](O)C(O)O[C@@H]3CO)O[C@@H]2CO)[C@H](O)[C@@H](O)[C@@H]1N[C@H]1C=C(CO)[C@@H](O)[C@H](O)[C@H]1O", "note": "(some centres not stated) [Acarbose]", "1-h baseline activity": -1.61}
{"compound": "NS(=O)(=O)c1cc2c(cc1Cl)NC(C1CC3C=CC1C3)NS2(=O)=O", "note": "(configuration not stated) [Cyclothiazide]", "1-h baseline activity": 0.814}
{"compound": "COc1cc(N)c(Cl)cc1C(=O)NC1CCN(CCCOc2ccc(F)cc2)CC1OC", "note": "(configuration not stated) [Cisapride]", "1-h baseline activity": -0.963}
{"compound": "NC(=O)OCC(COC(N)=O)c1ccccc1", "note": "[Felbamate]", "1-h baseline activity": -2.82}
{"compound": "N#C[C@@H]1C[C@@H]2C[C@@H]2N1C(=O)[C@@H](N)C12CC3CC(CC(O)(C3)C1)C2", "note": "[Saxagliptin hydrochloride]", "1-h baseline activity": 2.3}
{"compound": "COc1cc([C@@H]2c3cc4c(cc3[C@@H](O[C@@H]3O[C@@H]5CO[C@@H](C)O[C@H]5[C@H](O)[C@H]3O)[C@H]3COC(=O)[C@H]23)OCO4)cc(OC)c1O", "note": "[Etoposide]", "1-h baseline activity": 4.86}
{"compound": "CCc1nc(N)nc(N)c1-c1ccc(Cl)cc1", "note": "[Pyrimethamine]", "1-h baseline activity": -1.81}
{"compound": "CCCc1nn(C)c2c(=O)[nH]c(-c3cc(S(=O)(=O)N4CCN(C)CC4)ccc3OCC)nc12", "note": "[Sildenafil citrate]", "1-h baseline activity": -12.4}
{"compound": "CNS(=O)(=O)Cc1ccc2[nH]cc(CCN(C)C)c2c1", "note": "[Sumatriptan succinate]", "1-h baseline activity": 9.45}
{"compound": "COCCc1ccc(OCC(O)CNC(C)C)cc1", "note": "(configuration not stated) [Metoprolol tartrate]", "1-h baseline activity": 3.15}
{"compound": "C#CCN[C@@H]1CCc2ccccc21", "note": "[Rasagiline mesylate]", "1-h baseline activity": 4.3}
{"compound": "CC[C@H]1OC(=O)[C@H](C)[C@@H](O[C@H]2C[C@@](C)(OC)[C@@H](O)[C@H](C)O2)[C@H](C)[C@@H](O[C@@H]2O[C@H](C)C[C@H](N(C)C)[C@H]2O)[C@](C)(O)C[C@@H](C)CN(C)[C@H](C)[C@@H](O)[C@]1(C)O", "note": "[Azithromycin]", "1-h baseline activity": -12}
{"compound": "CCCCCCCN(CC)CCCC(O)c1ccc(NS(C)(=O)=O)cc1", "note": "(configuration not stated) [Ibutilide hemifumarate]", "1-h baseline activity": -6.03}
{"compound": "COc1cc2nccc(Oc3ccc(NC(=O)C4(C(=O)Nc5ccc(F)cc5)CC4)cc3)c2cc1OC", "1-h baseline activity": 15.1}
{"compound": "CNCc1ccc(-c2[nH]c3cc(F)cc4c3c2CCNC4=O)cc1", "note": "[Rucaparib camsylate]", "1-h baseline activity": -14.5}
{"compound": "CC(C)(C(=O)O)c1ccc(C(O)CCCN2CCC(C(O)(c3ccccc3)c3ccccc3)CC2)cc1", "note": "(configuration not stated) [Fexofenadine hydrochloride]", "1-h baseline activity": 5.08}
{"compound": "Cc1cc2c(s1)Nc1ccccc1N=C2N1CCN(C)CC1", "note": "[Olanzapine]", "1-h baseline activity": 6.18}
{"compound": "OC(c1cc(C(F)(F)F)nc2c(C(F)(F)F)cccc12)C1CCCCN1", "note": "(configuration not stated) [Mefloquine hydrochloride]", "1-h baseline activity": -2.24}
{"compound": "CNC(=O)c1cc(Oc2ccc(NC(=O)Nc3ccc(Cl)c(C(F)(F)F)c3)cc2)ccn1", "note": "[Sorafenib]", "1-h baseline activity": -0.439}
{"compound": "O=C(O)C[C@H](O)C[C@H](O)/C=C/c1c(C2CC2)nc2ccccc2c1-c1ccc(F)cc1", "note": "[Pitavastatin calcium]", "1-h baseline activity": -1.53}
{"compound": "CCCC1O[C@@H]2C[C@H]3[C@@H]4CCC5=CC(=O)C=C[C@]5(C)[C@H]4[C@@H](O)C[C@]3(C)[C@]2(C(=O)CO)O1", "note": "(some centres not stated) [Budesonide]", "1-h baseline activity": 3.74}
{"compound": "COc1ccccc1Oc1c(NS(=O)(=O)c2ccc(C(C)(C)C)cc2)nc(-c2ncccn2)nc1OCCO", "note": "[Bosentan]", "1-h baseline activity": 1.43}
{"compound": "CC(=O)Nc1ccc(O)cc1", "note": "[Acetaminophen]", "1-h baseline activity": 6.48}
{"compound": "CN[C@H]1CC[C@@H](c2ccc(Cl)c(Cl)c2)c2ccccc21", "note": "[Sertraline hydrochloride]", "1-h baseline activity": -24}
{"compound": "OCCN1C[C@H](O)[C@@H](O)[C@H](O)[C@H]1CO", "note": "[Miglitol]", "1-h baseline activity": -2.34}
{"compound": "C[C@@H]1C[C@H]2[C@@H]3CCC4=CC(=O)C=C[C@]4(C)[C@@]3(F)[C@@H](O)C[C@]2(C)[C@@]1(O)C(=O)CO", "note": "[Dexamethasone]", "1-h baseline activity": 15.7}
{"compound": "N#Cc1ccc2[nH]cc(CCCCN3CCN(c4ccc5oc(C(N)=O)cc5c4)CC3)c2c1", "note": "[Vilazodone hydrochloride]", "1-h baseline activity": -24.2}
{"compound": "OCc1cc(C(O)CNCCCCCCOCCCCc2ccccc2)ccc1O", "note": "(configuration not stated) [Salmeterol xinafoate]", "1-h baseline activity": 12.2}
{"compound": "CC(C)COCC(CN(Cc1ccccc1)c1ccccc1)N1CCCC1", "note": "(configuration not stated) [Bepridil hydrochloride]", "1-h baseline activity": -2.55}
{"compound": "COc1ccccc1OCC(O)CN1CCN(CC(=O)Nc2c(C)cccc2C)CC1", "note": "(configuration not stated) [Ranolazine dihydrochloride]", "1-h baseline activity": 8.63}
{"compound": "CC(C)OC(=O)C(C)(C)Oc1ccc(C(=O)c2ccc(Cl)cc2)cc1", "note": "[Fenofibrate]", "1-h baseline activity": 6.92}
{"compound": "O=C1CCc2ccc(OCCCCN3CCN(c4cccc(Cl)c4Cl)CC3)cc2N1", "note": "[Aripiprazole]", "1-h baseline activity": 6.58}
{"compound": "CN(C)C(=N)NC(=N)N", "note": "[Metformin hydrochloride]", "1-h baseline activity": -8.39}
{"compound": "O=c1n(CCCN2CCN(c3cccc(Cl)c3)CC2)nc2ccccn12", "note": "[Trazodone hydrochloride]", "1-h baseline activity": -3.8}
{"compound": "Clc1ccc2nsnc2c1NC1=NCCN1", "note": "[Tizanidine hydrochloride]", "1-h baseline activity": -14}
{"compound": "CN(C)CCc1c[nH]c2ccc(C[C@H]3COC(=O)N3)cc12", "note": "[Zolmitriptan]", "1-h baseline activity": 6.44}
{"compound": "CC(=O)Oc1cc2c(s1)CCN(C(C(=O)C1CC1)c1ccccc1F)C2", "note": "(configuration not stated) [Prasugrel]", "1-h baseline activity": -2.32}
